A selection: hits, their analogues and other compounds. The true share with any hit is near 3.1%.
CASP6 VEID inh = inhibitors of human caspase-6. P55212. purified caspase-6, Z-VEID-R110 cleavage fluorescence. inhibition, % at 12.5 µM. 350,000 tested, 0.53% active. AID 686996;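 active means mean inhibition across replicates at least about 35%, with every replicate also reaching that limit, limit read from the data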;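 further: 0% = median of neutral control wells and 100% = no fluorescence left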
ERAP1 inh = ERAP1 (human) enzyme inhibition. Q9NZ08. recombinant ERAP1, Leu-AMC fluorescence, 60 min. inhibition, % at 10.7 µM. 340,000 tested, 0.15% active;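 active means mean replicate inhibition of at least 30%, or all replicates individually reaching that 30% level; inactive means mean below 30% and not every replicate reaching it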;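 further: 0% = neutral control wells and 100% = L-leucinethiol positive control wells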
SIRT5 block = sirtuin-5 (human) deacylase inhibition. Q9NXA8. Purified SirT5, succinyl-peptide AMC, trypsin-coupled fluorescence. inhibition, % at 15 µM. 330,000 tested, 1.1% active. AID 652115; in the data active means inhibition above about 15%
Target sequence (Q9NXA8 whole entry, looked up): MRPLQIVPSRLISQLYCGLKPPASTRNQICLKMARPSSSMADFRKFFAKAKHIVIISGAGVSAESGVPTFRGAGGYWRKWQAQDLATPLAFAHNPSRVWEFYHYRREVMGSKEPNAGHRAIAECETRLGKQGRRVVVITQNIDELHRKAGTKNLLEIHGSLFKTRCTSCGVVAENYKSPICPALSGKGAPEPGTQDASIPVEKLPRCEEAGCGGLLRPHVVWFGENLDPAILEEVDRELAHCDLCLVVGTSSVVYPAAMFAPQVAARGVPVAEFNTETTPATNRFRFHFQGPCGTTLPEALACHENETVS
FGF22 binding-1 = shifts melting point of recombinant human FGF22; activity (Tm shift, normalised), % at 9.99 µM; Q9HCT0; 340,000 tested, 1.5% active; recombinant FGF22 thermal shift, SYPRO orange fluorescence; percent of sucrose octasulfate shift, DMSO zero;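 active means mean Tm shift, scaled 0 neutral to 100 positive control, at about 1.3% or above, every replicate too, limit read from the data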
Target sequence (Q9HCT0 whole entry, looked up): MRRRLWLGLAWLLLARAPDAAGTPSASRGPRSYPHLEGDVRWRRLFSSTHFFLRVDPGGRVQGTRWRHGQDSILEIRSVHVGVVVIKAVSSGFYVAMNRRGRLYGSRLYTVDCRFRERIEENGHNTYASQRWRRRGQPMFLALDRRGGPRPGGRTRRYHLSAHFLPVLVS
FGF22 binding-2 = binds human FGF22 shifting its melting temperature; recombinant FGF22 thermal shift, SYPRO orange fluorescence; shares compounds with FGF22 binding-1; 1,000 tested, 2% active; thermal shift activity, °C (ΔTm) at 38 µM; AID 720646;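 active means fitted rise in melting shift crosses a set limit at or below the top valid dose tested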
FGF22 TSA DP = binders of human FGF22 by thermal shift; shares compounds with FGF22 binding-1; AID 743017; 50 tested, under 10 active; Thermal shift assay, SYPRO orange, melting temperature shift; Tm shift (activity), % at 38 µM;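 active means compounds whose fitted dose curve of melting temperature shift rises past a set threshold within the tested doses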
TSA no protein = shows thermal shift signal without protein, FGF22 counter-screen; shares compounds with FGF22 binding-1; compound-only SYPRO orange thermal shift counter-screen, no protein; AC50, µM (top dose mostly 38 µM); 1,000 tested, 2% active;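 active means rising signal whose fitted curve reaches the 0.54 level within the top valid dose, showing a melting point, actives reach about 13 µM in these data; inactive means the rest, including activity in the opposite direction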; further: value is where the raw curve crosses a fixed level and not half-maximal
The depositor's hits bear a star; i = inactive; . = no result given; ! = not confirmed by another sample; [ ] = dose if it differs, or a comment.

SMILES | CASP6 VEID inh | ERAP1 inh | SIRT5 block | FGF22 binding-1 | FGF22 binding-2 | TSA no protein | others
NS(=O)(=O)c1cccc(NC(=O)c2ccc(NS(=O)(=O)c3cccc([N+](=O)[O-])c3)cc2)c1 | 2 | -5 | -3 | 3.1* | 0.27 | i
CC(C)NC(=O)Nc1ccc2c(c1)C(=O)N(C)[C@@H]1CC[C@H](CC(=O)NCc3ccc(F)cc3)O[C@H]1CO2 | 1 | -1 | -1 | 0 | . | .
CS(=O)(=O)N1CC(=O)N2[C@@H](CO)[C@H](c3ccc(C#CCc4ccccc4)cc3)[C@@H]2C1 | 2 | 6 | -3 | 1 | . | .
CO[C@H]1CC[C@@H]2CCN(C)C(=O)[C@@H](C)N(C)C(=O)c3cc(C#N)ccc3OC[C@@H]1O2 | 9 | -2 | 1 | 0 | . | .
COc1ccccc1CNC(=O)C[C@H]1CC[C@@H]2[C@H](COC[C@H](O)CN2C(=O)Nc2ccc(Cl)cc2)O1 | 0 | -1 | 3 | 17* | -0.099 | i
OC[C@@H]1[C@H](c2ccc(-c3cccnc3)cc2)[C@H]2CN(CC3CCOCC3)CCCCN12 | -1 | -1 | . | 0 | . | .
COc1ccc(CCNS(=O)(=O)CCNC(=O)c2ccc3c(c2)OCO3)cc1 | 2 | 1 | -7 | 11* | 0.08 | i
O=C(NNC(=O)c1cccc(S(=O)(=O)N2CCc3ccccc32)c1)c1ccccc1 | -1 | -12 | 2 | 0 | . | .
Cc1cc(NC(=O)c2ccc(N3C(=O)C4C5C=CC(C5)C4C3=O)cc2)no1 (stereo not given) | -2 | 1 | -3 | 44* | . | .
Cc1ccc(O)c(NC(=S)NC(=O)/C=C/c2ccccc2)c1 | -1 | -1 | 1 | 0 | . | .
C=CCNC(=S)NC1CC(C)(C)NC(C)(C)C1 | -2 | -3 | 5 | 0 | . | .
OC[C@H]1[C@@H]2c3ccccc3NC[C@@H]2N1Cc1ccccc1Cl | 0 | 1 | 5 | 1.4* | 0.23[42 µM] | i
C=C(C1=CCN(S(=O)(=O)C(C)(C)C)[C@H]1CCO)c1ccccc1 | 7 | 0 | 0 | 15* | 0.047 | i
C[C@H]1CN([C@@H](C)CO)C(=O)c2cc(NC(=O)CCCN(C)C)ccc2O[C@H]1CN(C)S(=O)(=O)c1ccc(F)cc1 | -5 | -2 | 3 | 0 | . | .
CCCC#Cc1cnc2c(c1)C(=O)N([C@H](C)CO)C[C@@H](C)[C@@H](CN(C)C(=O)Nc1c(C)noc1C)O2 | -1 | 6 | -2 | 1 | . | .
CN1C(=O)c2cc(NC(=O)c3cccc(F)c3)ccc2OC[C@@H]2O[C@H](CC(=O)NCC3CCCCC3)CC[C@@H]21 | 5 | 1 | 4 | 2.3*! | -0.16 | i
C[C@H]1CN([C@@H](C)CO)C(=O)c2cc(NS(=O)(=O)c3cn(C)cn3)ccc2O[C@@H]1CN(C)CC1CC1 | -3 | -2 | . | 0 | . | .
NS(=O)(=O)c1cccc(NC(=O)COC(=O)CC2Sc3ccccc3NC2=O)c1 (stereo not given) | 2 | 0 | 12 | -1 | . | .
CCC(=O)N[C@H]1CC[C@@H](CC(=O)NCC2CCCCC2)O[C@@H]1CO | 0 | 1 | 1 | 0 | . | .
COCC(=O)N1[C@H](CO)[C@H](c2ccccc2)C12CN(C(=O)c1ccccc1)C2 | -1 | 2 | -1 | 1.3* | -0.03[42 µM] | i
Cc1cccc(NC(=O)c2ccc(-c3ccccc3[N+](=O)[O-])o2)c1 | 0 | 0 | 1 | 1.6* | 0.2 | i
COc1cccc(NC(=O)CN(C)C(=O)c2ccc(N3CCCCC3)c([N+](=O)[O-])c2)c1 | 4 | 0 | 1 | 2.1* | 0.3 | i
COc1ccc(CNC(=O)C[C@@H]2CC[C@@H]3[C@H](COc4ccc(NC(C)=O)cc4C(=O)N3C)O2)cc1 | -1 | 2 | -4 | 0 | . | .
CC1C=NC(S(=O)(=O)N2CC[C@@H]3[C@@H](CO)N(C)c4ccc(-c5ccc(F)cc5)cc4[C@@H]32)=N1 (stereo not given in full) | . | . | . | 2.0* | . | i
CC(=O)Nc1ccc(NC(=O)C(C)N2CCN(S(=O)(=O)c3ccc(C)cc3)CC2)cc1 (stereo not given) | 3 | 3 | -1 | 0 | . | .
SMILES | CASP6 VEID inh | ERAP1 inh | SIRT5 block | FGF22 binding-1 | FGF22 binding-2 | TSA no protein | others
N#Cc1c(-c2ccccc2)nc(-c2ccncc2)[nH]c1=O | 3 | 0 | 1 | 1.6* | 0.14 | i
CN1CCC(=O)N([C@H](CSc2ccccc2)c2ccccc2)CC1 | . | 3 | . | 0 | . | .
COc1ccc(CNC(=O)/C=C/[C@H]2O[C@@H](n3cnc4c(NC(=O)c5ccccc5)ncnc43)[C@H](O)[C@@H]2O)cc1 | 1 | -11 | -4 | 0 | . | .
O=C(Nc1ccc(S(=O)(=O)Nc2ccccn2)cc1)c1cccc([N+](=O)[O-])c1 | 2 | -1 | 0 | 36* | 0.11 | i
CC(C)(CNS(=O)(=O)c1ccc2c(c1)OCCO2)N1CCOCC1 | 0 | 5 | 1 | 1.4* | -0.061 | i
C[C@@H]1CN([C@H](C)CO)S(=O)(=O)c2ccc(-c3ccncc3)cc2O[C@@H]1CN(C)C(=O)CC1CC1 | 2 | 1 | 1 | 0 | . | .
C[C@H]1CN([C@@H](C)CO)C(=O)c2cc(Br)cnc2O[C@@H]1CN(C)Cc1ccccn1 | -7 | 0 | 1 | 0 | . | .
Cc1ccccc1C(=O)Nc1nnc(S(=O)(=O)N2CCCCC2)s1 | -1 | 1 | -2 | 17* | 0.005 | i
C[C@H](CO)N1C[C@H](C)[C@@H](CN(C)C(=O)Nc2cccc3ccccc23)Oc2c(NS(C)(=O)=O)cccc2C1=O | -5 | -4 | 5 | 1.8* | 0.15[42 µM] | i
CC(C)NC(=O)N[C@@H]1CC[C@H](CCNC(=O)C2CCCC2)O[C@H]1CO | . | . | . | 0 | . | .
CCCCNC(=O)c1onc(CSc2ccccc2)c1C(=O)O | 1 | -2 | 2 | 0 | . | .
COc1ccccc1NC(=O)N(C)C[C@H]1Oc2ncc(Br)cc2C(=O)N([C@@H](C)CO)C[C@@H]1C | 0 | 2 | -3 | 0 | . | .
COc1cc(/C=C2/S/C(=N/S(=O)(=O)Cc3ccccc3)NC2=O)c([N+](=O)[O-])cc1OC | 10 | 5 | 2 | 1.9* | 0.11 | i
CC1(C)C(=O)Nc2ccccc2N1C(=O)COC(=O)c1cccc(O)c1 | 27 | 1 | 2 | 0 | . | .
CSCCC(NS(=O)(=O)c1ccc(Cl)c(Cl)c1)C(=O)O (stereo not given) | 2 | -1 | -1 | 1.4* | -0.094 | i
O=C(N/N=C/c1cccc(Oc2ccccc2)c1)c1cccc(O)c1 | 5 | 0 | -3 | 1.5* | 0.029 | i | FGF22 TSA DP=0
CC(C)CC#Cc1cnc2c(c1)C(=O)N([C@@H](C)CO)C[C@H](C)[C@@H](CN(C)Cc1ccccn1)O2 | 1 | 1 | -1 | 1.6* | 0.1 | i
C[C@@H]1CN([C@@H](C)CO)C(=O)Cc2cc(NC(=O)CCCN(C)C)ccc2O[C@H]1CN(C)S(C)(=O)=O | -1 | 0 | 1 | 0 | . | .
